# Experimental data: PubChem BioAssay AID488890 (Southern Research Specialized Biocontainment Screening …, 2010)
# Screen size: about 320,000 compounds; about 1,300 (0.41%) were called active. Roughly 3% stayed inconclusive and do not appear here. No rule for the calls is given here. Only a sample is shown. Entries with a potency or affinity are not part of this list.
# Assay: growth inhibition of non-replicating M. tuberculosis (AID 488890);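 also: plate controls were DMSO cells for no effect and high antibiotic wells for full effect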
# Details: Mycobacterium tuberculosis non-replicating, at 25 µM, stronger effect = higher value
row,Structure (SMILES),inhibition [%]
1,CC1CCCC(NC(=O)COC(=O)c2ccc(Cl)nc2)C1C (stereo not drawn),-6.83
2,C=CCn1c(C)csc1=Nc1ccccc1C,10.7
3,CCc1ccccc1NC(=O)c1noc(C(C)C)c1[N+](=O)[O-],-10.1
4,Cc1nn(Cc2ccccc2Cl)c(C)c1NC(=O)c1noc(C(C)C)c1[N+](=O)[O-],-8.32
5,O=C1CN(S(=O)(=O)c2ccccc2)CCN1,3.07
6,O=C(CC(c1ccccc1)c1ccccc1O)NCc1ccccc1Cl (stereo not drawn),23.8
7,O=C(O)c1ccc(N2C(=O)CSC2=S)cc1,74.2
8,O=C(O)c1ccc(N=C2SCC(=O)N2Cc2ccccc2)cc1,7
9,O=C1CSC(=Nc2ccc(Cl)cc2)N1Cc1cccnc1,1.07
10,O=C1CSC(=S)N1c1cccnc1,11.9
11,N#Cc1ccc(OCC(O)CN2CCN(CC(O)COc3ccc(C#N)cc3)CC2)cc1 (stereo not drawn),-21.4
12,Brc1ccc(-c2nnc(-c3cccnc3)o2)cc1,68.4
13,Cc1ccc(-c2nnc(-c3cccnc3)o2)cc1,37.8
14,CN(C)S(=O)(=O)c1cccc(-c2nnc(SCc3cc(Cl)cc4c3OCOC4)n2N)c1,23.1
15,Cc1onc(-c2ccccc2Cl)c1C(=O)Nc1ccccc1O,8.07
16,CN1CC(=O)N/C1=N\C(=O)Nc1ccc(O)cc1,-12.3
17,CN1CC(=O)NC1=NC(=O)c1cc(F)c(F)cc1Cl,-0.31
18,COc1ccc(C2NC(=S)NC(C)=C2C(=O)Nc2ccccn2)cc1OC (stereo not drawn),-7.65
19,Cc1ccc(COC(=O)c2cc(S(=O)(=O)N3CCOCC3)ccc2C)cc1,40.1
20,C/C(=N/NC(=O)c1ccncc1)c1cc2ccc(O)cc2oc1=O,78.4
21,COc1ccc2oc(=O)c(/C(N)=N/NC(=O)c3ccncc3)cc2c1,61.4
22,COc1ccc(/C(C)=N/NC(=O)c2ccncc2)cc1,67.2
23,C/C(=N\NC(=O)c1ccncc1)c1cc2ccccc2o1,69.3
24,O=C(CCC(=O)N1CCOCC1)NCCc1ccc(F)cc1,5.21
25,CC(C)C(NCC(=O)Nc1ccccc1C(=O)NC1CC1)c1ccccc1 (stereo not drawn),19.6
26,CCC(C)(C)NS(=O)(=O)c1cc(CN2C(=O)c3cccnc3C2=O)ccc1OC,17.1

row,Structure (SMILES),inhibition [%]
1,CCOC(=O)N1CCN(C(=O)COc2ccc3c(c2)C(=O)CC2(CCN(C(C)=O)CC2)O3)CC1,-4.94
2,O=C1CC2(CCCCC2)Oc2ccc(OCC(=O)N3CCOCC3)cc21,43.3
3,COc1ccc(C(=O)CCNc2cccc(Cl)c2)cc1,73.7
4,O=C(Nc1ccc(Cl)c(C(F)(F)F)c1)c1ccco1,71.2
5,O=C(CNC(=O)c1ccco1)Nc1ccc(F)cc1,-22.8
6,O=C(CNC(=O)c1ccco1)Nc1cccc(Cl)c1,-9.33
7,COc1ccc(C(=O)CC(=O)c2ccc(OC)cc2)cc1,19.6
8,O=C(CCNc1cc(Cl)cc(Cl)c1)c1ccco1,-7.67
9,O=C(/C=C/Nc1ccc(F)cc1)c1ccco1,-1.7
10,O=C(CCNC(=O)c1ccco1)Nc1ccc(Cl)c(C(F)(F)F)c1,4.07
11,O=C(CN1C(=O)NC2(CCCCC2)C1=O)N1CCN(c2ncccn2)CC1,3.11
12,CC(C)(SC(=S)N1CCCCCC1)C(=O)O,13.4
13,CC1=C(C(=O)NCc2ccc3c(c2)OCO3)C2(CCC(C)CC2)OC1=O (stereo not drawn),1.75
14,COc1ccccc1-n1cnnc1SC(C)C(=O)Nc1ccc(NC(C)=O)cc1 (stereo not drawn),-12.2
15,Oc1c(C(c2ccc(F)cc2)N2CCc3ccccc3C2)sc2ncnn12 (stereo not drawn),13.3
16,Cc1cc(C)cc(OCc2nnc(SCC(=O)c3ccccc3)o2)c1,-6.78
17,C/C(N)=C(/C#N)C(=O)CSc1nnc(C)n1-c1ccccc1,-16.6
18,O=C(O)C(F)(F)S(=O)(=O)O,-5.17
19,Cc1cccc(NC2=NC3(CCCCC3)N=C(N)N2)c1,22.2
20,Cc1ccc(C)c(NC(=S)NCc2ccc3c(c2)OCO3)c1,79.5
21,CC(=O)Nc1ccc(Nc2ccc3nonc3c2[N+](=O)[O-])cc1,1.34
22,COc1cccc(CNC(=O)CCNS(=O)(=O)c2ccc3[nH]c(=O)oc3c2)c1,-5.61
23,Cc1ccc(C(=O)NCC(=O)Nc2ccc(F)c(F)c2F)cc1,-13.1
24,O=C(Cn1nnc(-c2ccccc2)n1)NNC(=O)c1ccco1,67.8
25,COc1ccc(C(=O)Oc2ccc(/C=N/Nc3ccc(Cl)c(C(=O)O)c3)cc2OC)cc1,12.6
26,COc1cc(/C=N/NC(N)=O)ccc1OC(=O)c1cccs1,2.79

row,Structure (SMILES),inhibition [%]
1,O=C(N/N=C/c1ccc(OC(=O)c2ccco2)cc1)c1ccncc1,69
2,Cc1ccc(C(=O)N/N=C\c2ccc(OC(=O)c3cccs3)cc2)cn1,-8.9
3,COc1cc(/C=N/NC(=O)C(N)=O)ccc1OC(=O)c1cccs1,-4.85
4,COc1cc(/C=N/Nc2ccc(Cl)c(C(=O)O)c2)ccc1OC(=O)c1ccccc1F,39
5,O=C(N/N=C\c1ccc(OC(=O)c2ccco2)cc1)c1ccc(Cl)cc1,78.6
6,O=C(N/N=C\c1ccc(OC(=O)c2cccs2)cc1)c1ccc(Cl)cc1,52.2
7,COc1ccc(C2CC(C(F)(F)F)n3ncc(C(=O)O)c3N2)cc1OC (stereo not drawn),-8.85
8,COc1cc(OC)cc(C(=O)NC(=S)N2C[C@H]3C[C@H](C2)c2cccc(=O)n2C3)c1,-9.19
9,CN(CC(=O)NCc1cccnc1)S(=O)(=O)c1ccc(F)cc1,-7.08
10,COc1ccc(/C=N/NC(=O)c2ccccc2OCc2ccccc2)c(OC)c1,32
11,C/C(=N\NC(=O)Cc1ccc([N+](=O)[O-])cc1)c1cccnc1,-2.22
12,Cc1cc(C(=O)NNC(=O)c2cccs2)c(C)o1,5.92
13,COc1ccccc1C(=O)Nc1ccc(S(=O)(=O)Nc2nccs2)cc1,16
14,COc1cccc(C2C(C#N)=C(N)SC(c3ccccc3)C2[N+](=O)[O-])c1 (stereo not drawn),20.5
15,Cc1ccccc1C1=NC(c2ccc(F)cc2F)ON1 (stereo not drawn),8.21
16,O=C(NCCCN1CCOCC1)c1ccccc1-c1ccccc1,3.82
17,CSc1ccccc1NC(=O)c1cc(C)on1,1.57
18,COc1cc(C(=O)Nc2nc(OC)c(-c3ccccc3)c(OC)n2)cc(OC)c1OC,-16.2
19,COc1ccc(/C=N/NC(=O)c2ccc(Br)cc2)cc1CN1CCOCC1,-2.91
20,COc1cc(/C=N/NC(=O)c2ccncc2)ccc1OC(=O)c1cc(OC)c(OC)c(OC)c1,52.1
21,COc1cc(/C=N\NC(=O)c2ccc(C)nc2)ccc1OC(=O)c1cccc(F)c1,-1.23
22,COc1cc(/C=N/NC(=O)CNC(=O)c2ccccc2)ccc1OC(=O)c1cccs1,39.5
23,CCOc1cc(/C=N/NC(=O)COc2ccc(C)cc2)ccc1OC(=O)c1cccs1,48.1
24,COc1ccc(/C=N/NC(=O)c2cccnc2)cc1CN1CCOCC1,8.75
25,COc1cc(/C=N/NC(=O)COc2ccccc2C)ccc1OC(=O)c1cccs1,30.8
26,CCOc1cc(/C=N/NC(=O)COc2ccccc2C)ccc1OC(=O)c1cccs1,9.01
